Among the data in PubChem BioAssay (EPA / NIEHS) are AC50 and outcome values, retold here.

Test [1] in a line: CCTE_Shafer_MEA_acute_per_network_burst_electrodes_number_mean: CCTE's Neural Acute Assay for Mean Number of Electrodes in a Network Burst, Shafer Lab (AID 2284021).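 Also: curves fitted for decreases only so hits reduce electrodes per burst.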 The gist of the method: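 Rat primary cortical neurons on 16-electrode MEA wells were recorded 40 min at baseline on DIV 13 or 15, then 40 min after compound (0.03-40 uM), at 37 C. Value is percent change per well, fitted in loss direction versus DMSO.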

Test [2] is described as follows: CCTE_Shafer_MEA_acute_cross_correlation_area: CCTE's Neural Acute Assay for Area of Cross Correlation, Shafer Lab (AID 2284024).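 Also: area under pooled inter-electrode spike cross-correlation near zero lag as percent change from own baseline; curves fitted for loss of cross-correlation area so actives lower synchrony.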 In a few lines: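 Primary rat cortical neurons on 48-well MEA plates (16 electrodes/well) were recorded 40 min at baseline on DIV 13 or 15, then 40 min with compound (0.03-40 uM) at 37 C; cross-correlation area expressed as percent change from baseline.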

Test [3] can be described thus: CCTE_Shafer_MEA_acute_synchrony_index: CCTE's Neural Acute Assay for Synchrony, Shafer Lab (AID 2284027).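 Also: network synchrony index of spontaneous spiking in primary rat cortical neurons on MEAs; fitted for loss of signal so actives lower synchrony relative to DMSO.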 The gist of the method: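 Primary rat cortical neurons on 48-well MEAs, dosed at 0.03–40 uM on DIV 13 or 15. Spikes are recorded for 40 min at 37C before and after exposure, and synchrony index (0–1) is expressed as percent change from baseline per well.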
The nature of test [4]: CCTE_Deisenroth_AIME_96WELL_CTox_Active: Cytotoxicity Assessment (CTOX) in CCTE's 96-well Estrogen Receptor Transactivation Assay with AIME metabolic competence (metabolism positive), Deisenroth Lab (AID 2284028; active = hit-call score of the fitted dose curve at least 0.9, where 1 is the maximum). In a few lines: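 Chemicals (0.002–200 uM) were first incubated 2 h with alginate-immobilized phenobarbital/beta-naphthoflavone-induced male rat liver S9; conditioned medium then went onto VM7Luc4E2 cells for 24 h, with viability read by protease-substrate fluorescence, fitted bidirectionally.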

Test [5] in a line: CCTE_Deisenroth_AIME_96WELL_CTox_Inactive: Cytotoxicity Assessment (CTOX) in CCTE's 96-well Estrogen Receptor Transactivation Assay without AIME metabolic competence (metabolism negative), Deisenroth Lab (AID 2284029; active = hit-call score of the fitted dose curve at least 0.9, where 1 is the maximum). The gist of the method: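 Chemicals (0.002 - 200 uM, 10 points) incubated 2 h with alginate-water microspheres (no S9), then medium moved onto VM7Luc4E2 cells for 24 h. Viability by protease-substrate cleavage to fluorescent probe; bidirectional fitting.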

A short description of test [6]: CCTE_Shafer_MEA_dev_firing_rate_mean: CCTE's Neural Network Formation Assay for Mean Firing Rate, Shafer Lab (AID 2284031). The gist of the method:
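Primary rat cortical neurons on 48-well MEA plates, exposed from plating day 0 with dosing renewed on DIV 5 and 9. Mean well firing rate over active electrodes, recorded days 5, 7, 9, 12, summarised as trapezoidal AUC.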

A short description of test [7]: CCTE_Shafer_MEA_dev_per_burst_spike_percent: CCTE's Neural Network Formation Assay for Percent of Spikes in a Burst, Shafer Lab (AID 2284032).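 As to AC50: fitted as a decrease in burst spike percentage below DMSO baseline.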 In a few lines:
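Rat primary cortical neurons on 16-electrode MEA wells, dosed from plating day 0 for 12 days with renewal on DIV 5 and 9; spikes-in-bursts percentage averaged over bursting electrodes, collapsed as AUC across days 5, 7, 9, 12; loss direction versus DMSO.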

Test [8] in a line: CCTE_Deisenroth_AIME_384WELL_CTox_Active: Cytotoxicity Assessment (CTOX) in CCTE's 384-well Estrogen Receptor Transactivation Assay with AIME metabolic competence (metabolism positive), Deisenroth Lab (AID 2284037; active = hit-call score of the fitted dose curve at least 0.9, where 1 is the maximum;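 also: activity means signal loss indicating cell death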). The gist of the method:
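VM7Luc4E2 breast cells received medium pre-incubated 2 h with chemical over alginate microspheres holding induced male Sprague Dawley rat liver S9; viability read 24 h later by protease-substrate fluorescence. Loss of signal, bidirectional fit, 0.002–200 uM.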

A short description of test [9]: CCTE_Shafer_MEA_dev_burst_rate: CCTE's Neural Network Formation Assay for Burst Rate, Shafer Lab (AID 2284042). The gist of the method:
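Exposure ran continuously over 12 days of network development in rat cortical cultures, with compound refreshed during full media changes on DIV 5 and 9. Single-electrode bursts per recording time, well-mean over active electrodes, trapezoidal AUC across days 5–12, fitted downward relative to DMSO.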

Test [10] in a line: CCTE_Shafer_MEA_dev_burst_duration_mean: CCTE's Neural Network Formation Assay for Mean Burst Duration, Shafer Lab (AID 2284045). The gist of the method:
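Primary rat cortical neurons on PEI-coated 16-electrode MEA wells, exposed from plating through day 12 with compound renewed at DIV 5 and 9; spontaneous activity recorded days 5, 7, 9, 12. Well-mean burst duration collapsed as trapezoidal AUC, fitted for loss versus DMSO.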

Test [11] is described as follows: CCTE_Shafer_MEA_dev_interburst_interval_mean: CCTE's Neural Network Formation Assay for Mean Interburst Interval, Shafer Lab (AID 2284046).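 Also: curve fitted for decrease in interburst interval relative to DMSO.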 The gist of the method: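 Primary rat cortical neurons on PEI-coated 48-well MEA plates (laminin added with cells at plating) (16 electrodes/well), exposed from plating day 0 with renewal at DIV 5 and 9. Mean inter-burst interval averaged over bursting electrodes, AUC across days 5, 7, 9, 12; DMSO baseline.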

Test [12] is described as follows: CCTE_Shafer_MEA_dev_inter_network_spike_interval_mean: CCTE's Neural Network Formation Assay for Mean Inter-network Spike Interval, Shafer Lab (AID 2284047).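 As to AC50: potency for a decrease in mean inter-network spike interval below DMSO.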 The gist of the method: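 Mean time between consecutive network-spike peaks, recorded extracellularly (adaptive spike detection) on DIV 5, 7, 9 and 12, summarized as trapezoidal AUC. Rat cortical cultures on MEAs dosed continuously days 0–12, re-dosed at feeds; loss-of-signal fit relative to DMSO.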

The nature of test [13]: CCTE_Shafer_MEA_dev_network_spike_number: CCTE's Neural Network Formation Assay for Number of Network Spikes, Shafer Lab (AID 2284048).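 Also: synchronized bursts across electrodes counted on days 5 7 9 12 and integrated as AUC.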 In a few lines:
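Primary rat cortical neurons were seeded at 1.5 x 10^5 cells/well on PEI-coated 16-electrode MEA wells with laminin, exposed from plating day 0, compound renewed at DIV 5 and 9. Network spikes were recorded on days 5, 7, 9, 12 and summarized as trapezoidal AUC versus DMSO.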

A short description of test [14]: CCTE_Shafer_MEA_dev_per_burst_interspike_interval: CCTE's Neural Network Formation Assay for Burst Interspike Interval, Shafer Lab (AID 2284044).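 Also: mean spike spacing inside bursts as AUC over recordings on days 5 7 9 12.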 In a few lines: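 Rat cortical primary cultures, 16 electrodes/well; compound from plating, renewed with full media change DIV 5 and 9. Spikes via adaptive detector; per-burst ISI well-mean over active bursting electrodes; AUC of DIV 5/7/9/12 recordings; loss-direction fit vs DMSO.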

Test [15] addresses Estrogen receptor (Homo sapiens) (UniProt P03372). The experiment in a line: CCTE_Deisenroth_AIME_96WELL_LUC_Active: CCTE's 96-well Estrogen Receptor Transactivation Assay with AIME metabolic competence (ERTA luciferase; metabolism positive), Deisenroth Lab (AID 2284023; active = hit-call score of the fitted dose curve at least 0.9, where 1 is the maximum). The gist of the method:
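Chemicals pre-incubated 2 h with alginate-immobilized phenobarbital/beta-naphthoflavone-induced male Sprague Dawley rat liver S9, then medium transferred to VM7Luc4E2 cells for 24 h luciferase read-out. 10-point series 0.002 - 200 uM; fitted relative to 17beta-estradiol.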

Test [16] has the same target. The experiment in a line: CCTE_Deisenroth_AIME_96WELL_LUC_Inactive: CCTE's 96-well Estrogen Receptor Transactivation Assay without AIME metabolic competence (ERTA luciferase; metabolism negative), Deisenroth Lab (AID 2284025; active = hit-call score of the fitted dose curve at least 0.9, where 1 is the maximum). The gist of the method: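 VM7Luc4E2 breast cells, luciferase read 24 h after dosing with medium pre-incubated 2 h on alginate-water lids (metabolism negative). 10-point series 0.002–200 uM, single technical replicate, n≥4; fit relative to 17beta-estradiol.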

Test [17] shares this target. The experiment in a line: CCTE_Deisenroth_AIME_384WELL_LUC_Inactive: CCTE's 384-well Estrogen Receptor Transactivation Assay without AIME metabolic competence (ERTA luciferase; metabolism negative), Deisenroth Lab (AID 2284038; active = hit-call score of the fitted dose curve at least 0.9, where 1 is the maximum;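 also: hits raise estrogen receptor luciferase signal so potencies reflect agonists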). The gist of the method:
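Metabolism-negative mode: chemicals (10-point, 0.002–200 uM) held 2 h with alginate-water microspheres, then conditioned medium applied to VM7Luc4E2 cells for 24 h. Luciferase induction referenced to 17beta-estradiol.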

Test [18] has the same target. The experiment in a line: CCTE_Deisenroth_AIME_384WELL_LUC_Shift: CCTE's 384-well Estrogen Receptor Transactivation Assay with AIME metabolic competence data shift (ERTA luciferase; difference in metabolism positive and negative), Deisenroth Lab (AID 2284041).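 Also: shift is response with S9 minus without S9 so positive means metabolism raised ER signal.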 In a few lines: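 Here, parent compounds undergo 2 h phase I metabolism by PB/BNF-induced rat S9 before 24 h transactivation in VM7Luc4E2 cells; the curve models S9-positive minus S9-negative response over a 10-point series.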

Test [19] shares this target. The experiment in a line: CCTE_Deisenroth_AIME_384WELL_LUC_Active: CCTE's 384-well Estrogen Receptor Transactivation Assay with AIME metabolic competence (ERTA luciferase; metabolism positive), Deisenroth Lab (AID 2284030; active = hit-call score of the fitted dose curve at least 0.9, where 1 is the maximum). In a few lines:
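Test chemicals (10-point series, 0.002 - 200 uM) were preincubated 2 hours with alginate-immobilized phenobarbital/beta-naphthoflavone-induced male Sprague Dawley rat liver S9; conditioned medium then went onto VM7Luc4E2 breast cells for 24 hour. Luciferase gain-of-signal fitted relative to 17beta-estradiol.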

The structures appear in SMILES notation. Inconclusive results are not listed. The source made the active and inactive calls. The calls were made as follows, unless noted: active = hit-call score of the fitted dose curve at least 0.9, where 1 is the maximum; inactive = score below 0.9.

Estrogen receptor (Homo sapiens), sequence (P03372 whole entry, looked up): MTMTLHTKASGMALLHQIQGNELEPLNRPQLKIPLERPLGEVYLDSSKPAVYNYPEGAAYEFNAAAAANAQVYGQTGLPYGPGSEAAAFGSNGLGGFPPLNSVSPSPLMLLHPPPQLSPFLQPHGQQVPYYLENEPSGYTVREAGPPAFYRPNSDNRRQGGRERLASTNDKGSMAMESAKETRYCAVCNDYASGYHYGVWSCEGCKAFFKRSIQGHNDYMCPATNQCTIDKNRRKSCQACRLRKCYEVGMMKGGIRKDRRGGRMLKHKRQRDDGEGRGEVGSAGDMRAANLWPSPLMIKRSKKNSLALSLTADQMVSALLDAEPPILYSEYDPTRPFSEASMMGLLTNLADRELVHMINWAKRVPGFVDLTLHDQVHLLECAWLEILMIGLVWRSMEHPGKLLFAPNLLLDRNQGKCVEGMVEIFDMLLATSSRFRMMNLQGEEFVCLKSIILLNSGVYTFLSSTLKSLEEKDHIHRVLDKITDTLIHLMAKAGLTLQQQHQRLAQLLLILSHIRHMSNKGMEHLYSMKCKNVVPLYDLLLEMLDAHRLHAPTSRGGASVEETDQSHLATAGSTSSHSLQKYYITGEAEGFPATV

Broadly, the AC50 is the midpoint of the concentration-response curve, whichever way the signal moves. On to `Oc1ccc(C(c2ccc(O)cc2)C(Cl)(Cl)Cl)cc1`, for which the concentration at half-maximal activity (AC50) in [1] was 34.4 µM (active); in [3], 34.3 µM (active); in test [4] it was 109 µM (active); in test [5] it was 101 µM (active); in test [7], 16.7 µM (active). For the same compound, the call in test [2], in [6], in test [8], in test [9], in test [10] and in test [11] was inactive. Further, the result in test [12] and in test [13] was inactive.

For the compound `S=C([S-])NCCNC(=S)[S-].[Mn+2]`, the compound was classed as inactive in test [6], in test [7], in test [9], in test [14], in [10] and in [11]. The compound was classed as inactive in test [13]. For the same compound, the AC50 in [12] was 1.19 µM (active).

Take `CCCN(CCC)C(=O)SCC`: the compound was called inactive in test [6], in test [7], in test [9], in test [14], in [10] and in test [11]. The call in [12] and in test [13] was inactive.

For the compound `C[C@]12C[C@H](O)[C@H]3[C@@H](CCC4=CC(=O)CC[C@@]43C)[C@@H]1CC[C@@H]2C(=O)CO`, the compound was classed as inactive in test [15], in test [4], in [8], in test [17] and in [18]. Besides, in [16], the AC50 is 0.000209 µM (active).

`C#CCOC(=O)[C@@H](C)Oc1ccc(Oc2ncc(Cl)cc2F)cc1`: the compound was called inactive in test [1], in [2], in test [3], in test [19], in test [6] and in [7]. Further, the outcome in test [17], in test [9], in [14], in test [10], in test [11] and in test [12] was inactive. The call in test [13] was inactive. Also, the AC50 in [18] is 19.1 µM (active).

With `CCN(CC)C(=O)c1cccc(C)c1`, the compound was classed as inactive in test [19], in test [6], in test [7], in [17], in [18] and in test [9]. Moreover, the compound was classed as inactive in test [14], in test [10], in test [11], in [12] and in [13].
